Compounds with a hit are over-represented: about 3.2% of the library has one in this group of screens.
p53 reactivation = restores transcriptional activity of mutant p53; H1299 p53-A138V BP100-luciferase reporter, luminescence, 24 h; Potency, µM (series often up to 92.2 µM), for inactives: at the highest dose activity change, positive = activation, hits mostly activators; 0.063% of 320,000 active; AID 504706; also: potency is read from the fitted curve at half-maximal effect; % of control where 0% means no effect; nearly all actives have a fitted effect of over 45% in size
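H1299 (p53-null), stable ts p53-A138V + BP100-Luc; 1000 cells/well, Opti-MEM/10% FBS; cpd 4 pt, 1:5; 24 h, 37 deg C, 5% CO2; detection reagent 10 min RT; luminescence.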
A549 viability = kills or reduces viability of A549 cells in Nrf2 counter-screen | A549 ARE-Fluc cells, CellTiter-Fluor viability, 18-24 h | Potency, µM (titrated, usually from 46 µM), without a hit: at the top dose activity change, negative = cytotoxicity, hits mostly inhibitors | 0.16% of 390,000 active | AID 504648; also: potency is read from the fitted curve at half-maximal effect; % is scaled to controls: 0 for no effect and ±100 for the full control effect
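Cytotoxicity counterscreen: CellTiter-Fluor fluorescence was measured in A549 ARE_Fluc cells after 18-24 h of compound exposure in a concentration series. The subsequent BugLite luminescent read reports ARE-luciferase activity.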
Nrf2 activator = Nrf2 pathway activation. AREc32 ARE-luciferase reporter (MCF7-derived line), luminescence, 24 h. Potency, µM (doses to about 46.1 µM), without a hit: at the top dose activation, most hits filed as activators. 0.31% of 410,000 active. AID 624171; also: potency is read from the fitted curve at half-maximal effect; % of control where 0% means no effect; nearly all actives have a fitted effect of over 65% in size
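AREc32_Fluc, 1000 cells/well, OPTI-MEM + 5% FBS, o/n 37 deg C 5% CO2; 23 nL cpd by pin tool, 24 hr; Steady-Glo 30 min RT, luminescence.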
Nrf2 block = blocks Nrf2 signaling | A549 ARE-Fluc reporter, luciferase luminescence, 18-24 h | Potency, µM (top dose mostly 46 µM), for the others: at the top dose activity change, negative = inhibition, hits mostly inhibitors | 2.1% of 360,000 active; also: potency is read from the fitted curve at half-maximal effect; % is scaled to controls: 0 for no effect and ±100 for the full control effect; nearly all actives have a fitted effect of over 60% in size
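Cells were seeded and rested 2 h, then exposed to compounds for 18-24 h. CellTiter-Fluor was read first as a viability measure. BugLite was added 15 min before the final luminescent read of ARE-luciferase activity in A549 cells.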
IL2 activator = IL-2 activation. IL-2 activation reporter assay, cell-based qHTS; stimulated with anti-CD3/CD4/CD28 beads; in transgenic mouse T cells. activation, % (series mostly up to about 46 µM). 0.065% of 360,000 active. AID 652025; in the data active = activation above about 50%; inconclusive = mostly about 30% to 49%; also: 0% is about no effect
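Readout: EGFP and DsRed signals by fluorescent plate cytometry. Unstimulated transgenic mouse T cells received compound 60 min before antibody-bead stimulation, then incubated 18 h at 37 degrees C.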
BRCA1 expr act = activators of BRCA1 expression. MCF7-BRCA1-FFLuc reporter, luminescence, 48 h; response scale: scaled: vehicle 0%, 10 µM genistein 100%. Potency, µM (doses to about 46.1 µM), inactives show at the top dose activation, actives largely listed as activators. 1.1% of 380,000 active. AID 624202; also: potency is read from the fitted curve at half-maximal effect; nearly all actives have a fitted effect of over 80% in size
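MCF7 cells carrying a BRCA1-firefly luciferase reporter (2000 cells/well, phenol-red free MEM) were attached for 2 h at 37 °C, then given compounds for 48 h. Luminescence was read 15 min after luciferase reagent; activity normalized to genistein (10 microM) and DMSO.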
* = called active by the depositor; [ ] = remark or other dose. Unless noted, calls follow the shape of the dose curve; as a rule, active = well fitted curve in the direction sought with a large enough effect; inconclusive = small, poorly fitted or top-dose-only effect, or another doubt; inactive = no such curve, though single readings can be large; an effect the other way counts as inactive or inconclusive.

Oc1ccc(-c2csc(Nc3ncccn3)n2)cc1O was read as p53 reactivation 13%, A549 viability inconclusive, Nrf2 activator inconclusive, Nrf2 block inconclusive, IL2 activator -1 and BRCA1 expr act inconclusive.
`CCOC(=O)N1CCN(C(=O)c2ccc3c(c2)N(C)C(=O)/C(=C\c2ccc(OCC)c(OC)c2)S3)CC1` gave p53 reactivation 0%, A549 viability 0%, Nrf2 activator 5%, Nrf2 block -82%, IL2 activator -4 and BRCA1 expr act -52%.
Screening O=c1[nH]c2ccc(S(=O)(=O)N3CCN(S(=O)(=O)c4c(F)cccc4F)CC3)cc2[nH]c1=O returned A549 viability -10% and Nrf2 block 4%.
For Cc1ccc(NS(=O)(=O)c2cc3c(cc2N2CCCCC2)NC(=O)CC3)cc1C the results were A549 viability -17% and Nrf2 block inconclusive.
CCOC(=O)C1=C(CN2CCC(C(=O)OCC)CC2)NC(=O)NC1c1ccc(Cl)cc1 (configuration not stated) was read as A549 viability 3%, Nrf2 activator 0%, Nrf2 block 22% and BRCA1 expr act 5%.
`O=S(=O)(NCc1ccc2c(c1)OCO2)c1cccc(F)c1` gave p53 reactivation 9%, A549 viability -2%, Nrf2 activator 0%, Nrf2 block 5%, IL2 activator -1 and BRCA1 expr act -3%.
`COc1ccc([C@H]2Cc3cc(O)cc(O)c3C(=O)O2)cc1O` gave p53 reactivation 9%, A549 viability 6%, Nrf2 activator 23%, Nrf2 block 10%, IL2 activator 1 and BRCA1 expr act 10µM*.
`Cc1cc2c(s1)c1cnn(Cc3ccccc3)c(=O)c1n2C` gave A549 viability -4% and Nrf2 block inconclusive.
For C[n+]1c2n(c3ccccc31)N=C(c1ccc(Cl)cc1)CS2 the results were p53 reactivation 1%, Nrf2 activator inconclusive, Nrf2 block inconclusive, IL2 activator -4 and BRCA1 expr act -93%.
Screening O=C(c1cccs1)N1CCCC(N2CCN(c3cccc(C(F)(F)F)c3)CC2)C1 (configuration not stated) returned p53 reactivation -6%, A549 viability -10%, Nrf2 activator 2%, Nrf2 block 21µM*, IL2 activator -1 and BRCA1 expr act -19%.
Screening CCOC(=O)c1ccc(N2Cc3ccccc3C2)cc1O returned p53 reactivation 21%, A549 viability 1%, Nrf2 activator 4%, Nrf2 block 14%, IL2 activator 2 and BRCA1 expr act 13µM*.
`Cc1cc(=O)[nH]c2nnc(SCc3ccc(F)cc3)n12` gave A549 viability -26% and Nrf2 activator 0%.
Screening NCCCCNc1ncnc2ccc(-c3ccc4c(c3)OCO4)cc12 returned A549 viability 17% and Nrf2 block 0%.
Screening CNC(=S)Nc1cccc(C(=O)OC)c1 returned p53 reactivation 11%, A549 viability -1%, Nrf2 activator 9%, Nrf2 block inconclusive, IL2 activator 0 and BRCA1 expr act 7.1µM*.
Screening COc1ccccc1NC(CC(=O)c1ccccc1)C(=O)OCC(=O)c1ccc(C)c(C)c1 (configuration not stated) returned A549 viability -11%, Nrf2 activator 13µM*, Nrf2 block inconclusive, IL2 activator 0 and BRCA1 expr act -24%.
For CCOc1ccccc1C1N=C(c2ccc(OC)cc2)CC(c2ccccc2O)N1 (configuration not stated) the results were p53 reactivation inconclusive, A549 viability -10%, Nrf2 activator 16µM*, Nrf2 block inconclusive, IL2 activator -1 and BRCA1 expr act 23%.
Cc1ccccc1-c1nn2c(=O)cc(CN3CCN(C(=O)/C=C/c4ccccc4)CC3)nc2s1 was read as A549 viability 4%, Nrf2 activator 11% and BRCA1 expr act 5%.
COc1cc(OC)cc(-c2nnc(NC(=O)CCS(=O)(=O)c3ccc(F)cc3)o2)c1 was read as p53 reactivation -4%, A549 viability inconclusive, Nrf2 activator inconclusive, Nrf2 block 21µM*, IL2 activator 0 and BRCA1 expr act 1%.
Cc1ccc(S(=O)(=O)n2nc(C)c(S(=O)(=O)N3CCCCCC3)c2C)cc1C was read as A549 viability -1%, Nrf2 activator -2% and BRCA1 expr act 11%.
O=C(C1=C[C@@H](c2ccc(C(F)(F)F)cc2)C[C@@H](OCc2ccc(CO)cc2)O1)N1CCN(Cc2ccc3c(c2)OCO3)CC1 was read as p53 reactivation 1%, A549 viability -22%, Nrf2 activator 0%, Nrf2 block 16µM*, IL2 activator -5 and BRCA1 expr act -8%.
COC(=O)c1ccc(-n2ccnc2)cc1 was read as p53 reactivation -3%, A549 viability 2%, Nrf2 activator 1%, Nrf2 block 8%, IL2 activator 4 and BRCA1 expr act -5%.
Screening O=C(CCSc1ccc(Cl)cc1)N1CCOCC1 returned p53 reactivation inconclusive, A549 viability -1%, Nrf2 activator -1%, Nrf2 block 9%, IL2 activator -1 and BRCA1 expr act 7.9µM*.
Brc1cc(Cc2nnc(-c3ccccc3)o2)c(Br)s1 was read as p53 reactivation 0%, A549 viability -4%, Nrf2 activator 8.9µM*, Nrf2 block inconclusive, IL2 activator 0 and BRCA1 expr act -22%.
Screening COc1ccc2cc3cc(C(=O)NCc4ccccn4)oc3nc2c1 returned p53 reactivation -3%, A549 viability 1%, Nrf2 activator 3%, Nrf2 block -23%, IL2 activator 2 and BRCA1 expr act -26%.
For Cc1ccc(C)c(NC(=O)CCC(=O)N/N=C/c2ccc[nH]2)c1 the results were p53 reactivation inconclusive, A549 viability -13%, Nrf2 activator 0%, Nrf2 block inconclusive, IL2 activator -1 and BRCA1 expr act 3%.
Screening C/C(=N\OC(=O)c1ccc(Cl)cc1)c1sc(-c2ccccc2)nc1C returned p53 reactivation inconclusive, A549 viability 6%, Nrf2 activator 2%, Nrf2 block inconclusive, IL2 activator -6 and BRCA1 expr act 4µM*.
`COc1cc(NC(=O)CCc2c(C)n(C)c3cc(-c4ccccc4C)nn3c2=O)cc(OC)c1OC` gave A549 viability 1% and Nrf2 activator 8%.

Source: PubChem BioAssay (National Center for Advancing Translational Sciences (NCATS))
